Compound activity from PubChem.
Six1-Eya2 blk: qHTS Assay for Inhibitors of the Six1/Eya2 Interaction; AlphaScreen GST-Six1/His-Eya2 binding, biochemical; stronger effect = lower value; activity change, % (test concentration not listed); Homeobox protein SIX1 (Homo sapiens) + Protein phosphatase EYA2 (Homo sapiens), …; 360,000 compounds, 0.56% hits; also: % is scaled to controls: 0 for no effect and ±100 for the full control effect
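GST-Six1 + His-Eya2 (5X stock: 250/500 nM); Tris pH 8.0, 300 mM NaCl, 0.05% BSA, 0.02% Tween 20; GSH donor/Ni acceptor beads; 1 h 37 °C dark; AlphaScreen readout.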
TSHR antag: Antagonists of the Thyroid Stimulating Hormone Receptor: HTS campaign; Thyrotropin receptor (Homo sapiens), P16473; TSHR-expressing cells, TSH-stimulated cAMP HTRF, 2 h; stronger effect = lower value; activity change, negative = inhibition, % at 11.5 µM; 330,000 compounds, 0.2% hits; AID 504810, 2011;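 active = activity change below a set negative limit, meaning inhibition stronger than a set level, cut at about -70% in these data; inconclusive = activity change between two set negative limits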; also: % is scaled to controls: 0 for no effect and ±100 for the full control effect
Target sequence (P16473 whole entry, looked up): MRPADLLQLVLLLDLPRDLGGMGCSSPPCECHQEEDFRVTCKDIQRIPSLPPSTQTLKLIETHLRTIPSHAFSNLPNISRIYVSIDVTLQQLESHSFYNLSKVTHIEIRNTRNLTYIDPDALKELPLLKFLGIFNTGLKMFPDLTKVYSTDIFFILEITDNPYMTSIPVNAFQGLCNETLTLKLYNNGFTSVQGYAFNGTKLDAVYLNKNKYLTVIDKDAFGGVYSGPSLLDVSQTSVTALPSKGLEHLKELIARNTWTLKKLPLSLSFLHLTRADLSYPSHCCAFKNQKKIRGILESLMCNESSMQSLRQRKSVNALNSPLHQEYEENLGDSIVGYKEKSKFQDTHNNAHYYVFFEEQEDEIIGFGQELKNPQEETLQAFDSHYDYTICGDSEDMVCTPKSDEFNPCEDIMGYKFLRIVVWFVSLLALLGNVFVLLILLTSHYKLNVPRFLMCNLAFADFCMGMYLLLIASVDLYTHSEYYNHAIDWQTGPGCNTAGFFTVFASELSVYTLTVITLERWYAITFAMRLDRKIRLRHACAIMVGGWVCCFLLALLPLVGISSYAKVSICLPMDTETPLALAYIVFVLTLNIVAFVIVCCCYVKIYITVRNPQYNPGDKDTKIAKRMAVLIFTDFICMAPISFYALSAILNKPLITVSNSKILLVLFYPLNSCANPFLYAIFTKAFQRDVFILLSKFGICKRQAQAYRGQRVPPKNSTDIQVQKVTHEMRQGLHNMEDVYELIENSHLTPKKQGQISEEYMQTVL
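Competitive HTRF cAMP read-out (cryptate anti-cAMP antibody, cAMP-d2; 30 min, room temperature) in freshly harvested TSHR cells. Compounds added before TSH at EC80 (4nM final), followed by 2 hours' incubation at 37 deg C.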
S-ASM inh: Inhibitors of Secretory Acid Sphingomyelinase (S-ASM): qHTS; 340,000 compounds, 0.006% hits; placental ASM, HMU-PC fluorogenic substrate, 60 min; Sphingomyelin phosphodiesterase (Homo sapiens), P17405; Potency, µM (highest dose often 57.5 µM), for the others: top-dose activity change, negative = inhibition, most hits filed as inhibitors; active = well fitted inhibition curve with a large enough effect; inconclusive = small, poorly fitted or top-dose-only effect; inactive = no such curve, though single readings can be large or run the other way; also: potency is read from the fitted curve at half-maximal effect
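qHTS format. ASM enzyme prepared from human placenta hydrolyses the fluorogenic substrate HMU-PC0 (9 uM final) over 60 min at 37 °C after a 10 min compound preincubation.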
Chronic BCR inh: qHTS Assay to Find Inhibitors of Chronic Active B-Cell Receptor Signaling | ABC-DLBCL IkBa-CBG/CBR reporter, luminescence ratio, 4 h | Potency, µM (titrated, usually from 46.1 µM), inactives show top-dose activity change, negative = inhibition, most hits filed as inhibitors | 340,000 compounds, 0.05% hits; active = well fitted inhibition curve with a large enough effect in the signal ratio, with a control signal flat, not every such curve was filed as active; inconclusive = small, poorly fitted or top-dose-only effect, or effect the other way, or a change in a side signal; the % refers to the signal ratio;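 also: potency is read from the fitted curve at half-maximal effect; plate controls were basal doxycycline-induced cells for no effect and cells given 10 µM MG132 for full effect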
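Cell line TMD8 (human ABC DLBCL), stably expressing tet-inducible CBG68-IkBa fusion and CBR; IMDM/0.5% FBS; cpd up to 46 uM; dox induction, 4 h, 37C/5% CO2; dual luminescence; green/red ratio; MG132 control.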
CtBP-E1A blk: qHTS Assay for Inhibitors of the CtBP/E1A Interaction; CtBP / adenovirus E1A interaction (AlphaScreen); AlphaScreen GST-E1A/His-CtBP binding, 1536-well; stronger effect = lower value; activity change, % (test concentration not listed); 340,000 compounds, 0.49% hits; also: % is scaled to controls: 0 for no effect and ±100 for the full control effect
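Steps: dispense buffer (Tris pH 8.0, NaCl 300 mM, TCEP 1 mM, BSA, Tween 20); add 5X protein mix (GST-E1A, His-CtBP, 125 nM each); pin 23 nL compound; 2 h at 37 °C, dark; add 5X beads (50 ug/mL); 1 h; read.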
An asterisk follows results filed as active; ? = inconclusive; · = no result given. Only some compounds are listed: those with a hit (about 0.85% of all), similar ones and a draw of the others. Rule as the data show it, unless noted: active = activity change below about -65%; inconclusive = mostly about -30% to -63%; inactive = weaker than that.

SMILES	Six1-Eya2 blk	TSHR antag	S-ASM inh	Chronic BCR inh	CtBP-E1A blk
Cc1cccc(OCc2nc(-c3ccccn3)n[nH]2)c1	-94*	·	1%	·	-89*
CCN(C(C)=O)c1cnc(C=NNC(N)=S)c2ccccc12	-90*	·	-3%	·	?
c1ccc(-c2cccc(-c3ccccn3)n2)nc1	-91*	-11	2%	11%	-101*
Cc1ccnc(Nc2nc(-c3ccccc3)cs2)c1	5	-31	6%	?	·
COc1cc([N+](=O)[O-])cc(/C=N/NC(=O)c2ccc(C)nc2)c1O	-88*	-9	-3%	?	-95*
CCCCC#Cc1nc(NC)c2ncn([C@@H]3O[C@H](CO)[C@@H](O)[C@H]3O)c2n1	·	-8	·	·	·
CCOC(=O)c1cnc(-n2[nH]c(C)cc2=O)[nH]c1=O	-77*	11	-4%	6%	-92*
C/C(=N\NC(=S)Nc1ccc(C)cc1)c1cccc(N)c1	-9	-8	1%	?	-11
O=C(CSC(=S)N1CCCC1)N/N=C/c1c(O)[nH]c(=S)[nH]c1=O	-91*	·	-30%	1%	-93*
Cc1c(Nc2cc(Cl)c3nonc3c2[N+](=O)[O-])c(=O)n(-c2ccccc2)n1C	-88*	-85*	0%	?	·
Cc1ccc(C(C#N)c2ccc3c(C(F)(F)F)cc(C(F)(F)F)nc3n2)cc1 (stereo not drawn)	?	-15	-16%	-2%	?
CN(Cc1ccco1)C(=O)c1ccc2c(c1)N(Cc1ccccc1F)C(=O)c1ccccc1S2	·	·	·	-9%	·
CCCC(=O)Nc1nc(C)c(-c2csc(Nc3cc(OC)ccc3OC)n2)s1	-18	-14	11%	-18%	-16
CCOc1cc(/C=N/Nc2ncc(C)c(=O)[nH]2)ccc1O	?	36	11%	0%	-81*
N=c1c(C(=O)NCc2ccco2)cc2c(=O)n3ccccc3nc2n1CCc1ccccc1	-78*	-6	385%	6%	-67*
COc1cc(/C=N/Nc2nc3ccccc3[nH]c2=O)ccc1O	6	-2	2%	?	-9
Cc1ccc(CNC(=O)CCNC(=O)N2CCn3c2nc2ccccc23)cc1	5	-111*	-1%	3%	·
Cc1ccc(CCNC(=O)CN2C(=O)COc3ccc(S(=O)(=O)N4CCC(C)CC4)cc32)cc1	-3	-136*	-4%	10%	-7
CC1CCC(N2CC(=O)N(C3CCCCC3)C(c3ccc(Cl)cc3)C2=O)CC1 (stereo not drawn)	·	·	·	0%	·
CC(Cc1ccccc1)=NNc1ccc([N+](=O)[O-])cc1[N+](=O)[O-]	-65*	·	-17%	·	?
COc1ccc(-n2c(C)cc(C(=O)COC(=O)c3ccc(O)cc3O)c2C)cc1	-19	-74*	-12%	?	?
CCCCN(C)C(=O)c1ccc2c(c1)N(Cc1cccc(Cl)c1)C(=O)c1ccccc1S2=O (stereo not drawn)	·	·	·	-1%	·
Cc1ccc(CCNC(=O)c2cnc3c(C)cccn3c2=O)cc1	·	·	·	-23%	·
CC(=O)Nc1ccc(S(=O)(=O)NNC(=O)C(=O)NNc2ccccn2)cc1	?	-7	6%	2%	·
Sc1oc(-c2ccccc2)cc1C=Nc1ccccc1	-71*	-12	-9%	?	-73*
SMILES	Six1-Eya2 blk	TSHR antag	S-ASM inh	Chronic BCR inh	CtBP-E1A blk
CC(=O)Nc1ccc(Oc2cc(C#N)c(C#N)cc2N2CCOCC2)cc1	0	-1	-2%	21µM*	-1
O=C(NC(C(=O)N/N=C/c1cccc2ccccc12)c1n[nH]c(=O)c2ccccc12)c1ccccc1 (stereo not drawn)	-14	2	?	-2%	-15
O=[N+]([O-])c1cccc(COc2ncnc3cc([N+](=O)[O-])ccc23)c1	-72*	11	1%	?	-88*
CCN(CC)c1ccc(/C=N/NC(=O)c2c(Cl)cnn2C)c(O)c1	-90*	12	101%	?	-91*
c1ccc(-c2nc(N3CCCCCC3)c3ccccc3n2)nc1	-75*	17	-5%	?	-73*
Cc1ccc2nc3sc(C(=O)Nc4ccc(F)cc4)cc3cc2c1	·	0	·	6%	·
Cc1cccc(-c2noc(CN(C)C(=O)c3ccco3)n2)c1	3	-100*	1%	-10%	0
CC(C)CC(N)c1csc(Nc2ccc(C(=O)NCCO)cc2)n1 (stereo not drawn)	-8	·	·	·	-2
Cc1cc(C)n(-c2ccc(C(=O)Nc3cccc(S(=O)(=O)N(C)C)c3)cc2)n1	?	-29	-7%	5%	?
COc1ccccc1/C=C\C(=O)NCC(=O)N/N=C/c1ccc(O)cc1O	-80*	-6	7%	-3%	-74*
Cc1nc(N)sc1-c1csc(Nc2ccccc2)n1	?	1	4%	?	?
Oc1ccc(CN2CCN(c3ccccc3)CC2)c2cccnc12	-74*	-5	3%	-8%	-75*
N#Cc1nc(-c2cccc3ccccc23)oc1NCC#CCOC(=O)c1cccs1	·	-13	·	-27%	·
COc1cc(C(=O)NCc2nnc(SCC(=O)Nc3nccs3)o2)cc(OC)c1OC	-84*	23	2%	1%	-78*
CC1CCN(Cc2c(C(=O)N/N=C/c3cc(Cl)ccc3O)nnn2-c2nonc2N)CC1	13	-100*	-4%	-14%	-2
O=C(N/N=C/c1cc([N+](=O)[O-])ccc1O)Nc1ccccc1	-6	-5	-11%	?	-3
CC(=NNC(=S)Nc1cccc(C)c1)c1ccccn1	-81*	·	-3%	·	3
COc1cccc(-c2cc(C(=O)Nc3cc(C)n(Cc4ccc(Cl)cc4)n3)no2)c1	-1	-74*	-2%	?	-1
CCC(C)NC(=O)CSc1nc2cc3c(cc2c(=O)n1CCCC(=O)NCc1ccc2c(c1)OCO2)OCO3 (stereo not drawn)	·	·	·	-7%	·
Cc1cccc(NC(=O)CSc2nnc(-c3n[nH]c4ccccc34)o2)c1	-13	1	-1%	?	2
O=S(=O)(Nc1cccc2ncccc12)c1cccs1	-92*	-2	6%	?	-90*
Cc1ccc(NC(=O)/C=C\C(=O)N(c2ccc(C(C)C)cc2)C(C(=O)NCc2ccco2)c2ccc(F)cc2)cc1 (stereo not drawn)	·	·	·	-7%	·
CC(C)C1Nc2ccc(C(=O)N3CCN(c4ccccn4)CC3)cc2NC1=O (stereo not drawn)	6	-113*	1%	16%	-18
COc1cc(C(=O)Oc2c(OC)cc(C(=S)N3CCOCC3)cc2OC)cc(OC)c1OC	-7	6	0%	-3%	-2
